Source: PubChem BioAssay AID1159580 (chemical genetic matrix, 2015)
Where “and” joins values, the source holds several entries; their conditions need not be identical. Identical values can stand only once. Hit rate of the full screen: of about 5,500 compounds, about 2,000 (36%) were called active. Another 18% or so got no clear call; they are omitted. Cut-off read from the data, not from the text of the source: active = normalized growth mostly below about 0.91 (no sharp cut-off); inconclusive = no clear call, values can overlap the other calls; inactive = mostly above about 0.92. This is one part of the list.

Assay: chemical genetic growth profiling, strain panel (AID 1159580);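 note: tested at 20 µM; growth read once vehicle control cultures reached saturation at 30 °C; 1 = growth at the plate median or of vehicle wells; lower values mean less growth of the strain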
Conditions: growth OD
[1] = S. cerevisiae deletion strains, locus YPL241C, strain CIN2, stronger effect = lower value

Measured: normalized growth

Oc1c(Cl)c(Cl)c(Cl)c(Cl)c1Cl
active: S. cerevisiae deletion strains, locus YAL013W, strain DEP1, stronger effect = lower value 0.885 | S. cerevisiae deletion strains, locus YBR021W, strain FUR4, stronger effect = lower value 0.636 | S. cerevisiae deletion strains, locus YBR229C, strain ROT2, stronger effect = lower value 0.845 | S. cerevisiae deletion strains, locus YCL029C, strain bik1, stronger effect = lower value 0.672 | S. cerevisiae deletion strains, locus YDL035C, strain GPR1, stronger effect = lower value 0.834 | S. cerevisiae deletion strains, locus YDL074C, strain BRE1, stronger effect = lower value 0.704 | S. cerevisiae deletion strains, locus YDL101C, strain DUN1, stronger effect = lower value 0.885 | S. cerevisiae deletion strains, locus YDL134C, strain PPH21, stronger effect = lower value 0.816 | S. cerevisiae deletion strains, locus YDL185W, strain tfp1, stronger effect = lower value 0.176 | S. cerevisiae deletion strains, locus YDL192W, strain arf1, stronger effect = lower value 0.811 | S. cerevisiae deletion strains, locus YDR101C, strain arx1, stronger effect = lower value 0.758 | S. cerevisiae deletion strains, locus YDR150W, strain NUM1, stronger effect = lower value 0.786 | S. cerevisiae deletion strains, locus YDR162C, strain NBP2, stronger effect = lower value 0.607 | S. cerevisiae deletion strains, locus YDR318W, strain mcm21, stronger effect = lower value 0.686 | S. cerevisiae deletion strains, locus YDR388W, stronger effect = lower value 0.763 | S. cerevisiae deletion strains, locus YDR502C, strain sam2, stronger effect = lower value 0.73 | S. cerevisiae deletion strains, locus YEL061C, strain CIN8, stronger effect = lower value 0.819 | S. cerevisiae deletion strains, locus YER110C, stronger effect = lower value 0.383 | S. cerevisiae deletion strains, locus YER155C, strain BEM2, stronger effect = lower value 0.669 | S. cerevisiae deletion strains, locus YER167W, strain BCK2, stronger effect = lower value 0.659 | S. cerevisiae deletion strains, locus YGL078C, strain dbp3, stronger effect = lower value 0.759 | S. cerevisiae deletion strains, locus YGL086W, strain mad1, stronger effect = lower value 0.772 | S. cerevisiae deletion strains, locus YGL248W, strain PDE1, stronger effect = lower value 0.818 | S. cerevisiae deletion strains, locus YGR078C, strain PAC10, stronger effect = lower value 0.745 | S. cerevisiae deletion strains, locus YGR135W, strain pre9, stronger effect = lower value 0.732 | S. cerevisiae deletion strains, locus YGR229C, strain SMI1, stronger effect = lower value 0.594 | S. cerevisiae deletion strains, locus YGR252W, strain gcn5, stronger effect = lower value 0.637 | S. cerevisiae deletion strains, locus YHR030C, strain SLT2, stronger effect = lower value 0.792 and 0.128 | S. cerevisiae deletion strains, locus YHR079C, strain IRE1 (second series), stronger effect = lower value 0.659 | S. cerevisiae deletion strains, locus YHR079C, strain IRE1, stronger effect = lower value 0.111 | S. cerevisiae deletion strains, locus YHR094C, strain hxt1, stronger effect = lower value 0.75 | S. cerevisiae deletion strains, locus YHR129C, strain ARP1, stronger effect = lower value 0.775 | S. cerevisiae deletion strains, locus YHR200W, strain rpn10, stronger effect = lower value 0.755 | S. cerevisiae deletion strains, locus YIL066C, strain RNR3, stronger effect = lower value 0.71 | S. cerevisiae deletion strains, locus YIL125W, strain kgd1, stronger effect = lower value 0.463 | S. cerevisiae deletion strains, locus YIR030C, strain dcg1, stronger effect = lower value 0.688 | S. cerevisiae deletion strains, locus YJL095W, strain BCK1, stronger effect = lower value 0.635 and 0.181 | S. cerevisiae deletion strains, locus YJL134W, strain LCB3, stronger effect = lower value 0.835 | S. cerevisiae deletion strains, locus YJL168C, strain set2, stronger effect = lower value 0.757 | S. cerevisiae deletion strains, locus YJL187C, strain SWE1 (second series), stronger effect = lower value 0.818 | S. cerevisiae deletion strains, locus YJR043C, strain POL32, stronger effect = lower value 0.716 | S. cerevisiae deletion strains, locus YJR066W, strain TOR1, stronger effect = lower value 0.00405 | S. cerevisiae deletion strains, locus YJR075W, strain HOC1, stronger effect = lower value 0.71 | S. cerevisiae deletion strains, locus YKL009W, strain mrt4, stronger effect = lower value 0.569 | S. cerevisiae deletion strains, locus YKL068W, stronger effect = lower value 0.759 | S. cerevisiae deletion strains, locus YKL085W, strain MDH1 (second series), stronger effect = lower value 0.647 | S. cerevisiae deletion strains, locus YKL085W, strain MDH1, stronger effect = lower value 0.647 | S. cerevisiae deletion strains, locus YKL190W, strain CNB1, stronger effect = lower value 0.811 | S. cerevisiae deletion strains, locus YKR001C, strain vps1, stronger effect = lower value 0.3 | S. cerevisiae deletion strains, locus YLR039C, strain RIC1, stronger effect = lower value 0.332 | S. cerevisiae deletion strains, locus YLR058C, strain SHM2, stronger effect = lower value 0.801 | S. cerevisiae deletion strains, locus YLR102C, strain apc9, stronger effect = lower value 0.739 | S. cerevisiae deletion strains, locus YLR113W, strain HOG1, stronger effect = lower value 0.16 | S. cerevisiae deletion strains, locus YLR262C, strain YPT6, stronger effect = lower value 0.365 | S. cerevisiae deletion strains, locus YLR268W, strain sec22, stronger effect = lower value 0.718 | S. cerevisiae deletion strains, locus YLR330W, strain CHS5, stronger effect = lower value 0.778 | S. cerevisiae deletion strains, locus YLR342W, strain FKS1 (second series), stronger effect = lower value 0.743 | S. cerevisiae deletion strains, locus YLR371W, strain rom2, stronger effect = lower value 0.79 | S. cerevisiae deletion strains, locus YLR418C, strain cdc73, stronger effect = lower value 0.41 | S. cerevisiae deletion strains, locus YML016C, strain PPZ1, stronger effect = lower value 0.831 | S. cerevisiae deletion strains, locus YML032C, strain rad52, stronger effect = lower value 0.709 | S. cerevisiae deletion strains, locus YML124C, strain tub3, stronger effect = lower value 0.739 | S. cerevisiae deletion strains, locus YMR078C, strain ctf18, stronger effect = lower value 0.554 | S. cerevisiae deletion strains, locus YMR223W, strain ubp8, stronger effect = lower value 0.73 | S. cerevisiae deletion strains, locus YMR263W, strain SAP30, stronger effect = lower value 0.773 | S. cerevisiae deletion strains, locus YMR307W, strain GAS1, stronger effect = lower value 0.391 | S. cerevisiae deletion strains, locus YNL067W, strain RPL9B, stronger effect = lower value 0.791 | S. cerevisiae deletion strains, locus YNL153C, strain GIM3, stronger effect = lower value 0.85 | S. cerevisiae deletion strains, locus YNL183C, strain NPR1, stronger effect = lower value -0.00166 | S. cerevisiae deletion strains, locus YNL233W, strain BNI4, stronger effect = lower value 0.782 | S. cerevisiae deletion strains, locus YNL250W, strain rad50, stronger effect = lower value 0.585 | S. cerevisiae deletion strains, locus YNL271C, strain bni1, stronger effect = lower value 0.7 | S. cerevisiae deletion strains, locus YNL298W, strain CLA4, stronger effect = lower value 0.679 | S. cerevisiae deletion strains, locus YNL307C, strain MCK1, stronger effect = lower value 0.226 | S. cerevisiae deletion strains, locus YNL322C, strain KRE1, stronger effect = lower value 0.826 | S. cerevisiae deletion strains, locus YNR052C, strain pop2, stronger effect = lower value 0.802 | S. cerevisiae deletion strains, locus YOL147C, strain pex11, stronger effect = lower value 0.603 | S. cerevisiae deletion strains, locus YOR061W, strain CKA2, stronger effect = lower value 0.826 | S. cerevisiae deletion strains, locus YOR069W, strain VPS5, stronger effect = lower value 0.849 | S. cerevisiae deletion strains, locus YOR136W, strain idh2, stronger effect = lower value 0.828 | S. cerevisiae deletion strains, locus YOR144C, strain elg1, stronger effect = lower value 0.756 | S. cerevisiae deletion strains, locus YOR184W, strain ser1, stronger effect = lower value 0.584 | S. cerevisiae deletion strains, locus YOR231W, strain MKK1, stronger effect = lower value 0.106 | S. cerevisiae deletion strains, locus YOR316C, strain cot1, stronger effect = lower value 0.688 | S. cerevisiae deletion strains, locus YPL055C, strain LGE1, stronger effect = lower value 0.732 | [1] 0.819 | S. cerevisiae deletion strains, locus YPL256C, strain CLN2, stronger effect = lower value 0.113 | S. cerevisiae deletion strains, locus YPR119W, strain clb2, stronger effect = lower value 0.691 | S. cerevisiae deletion strains, locus YPR141C, strain kar3, stronger effect = lower value 0.724 | S. cerevisiae deletion strains, locus YPR163C, strain tif3, stronger effect = lower value 0.562 | S. cerevisiae deletion strains, locus YPR167C, strain met16, stronger effect = lower value 0.731 | S. cerevisiae deletion strains, strain wtn01, stronger effect = lower value 0.732 | S. cerevisiae strains, strain wild type, stronger effect = lower value 0.809
inactive: S. cerevisiae deletion strains, locus YIL073C, strain SPO22, stronger effect = lower value 0.801 | S. cerevisiae deletion strains, locus YNL128W, strain TEP1, stronger effect = lower value 0.878 | S. cerevisiae deletion strains, locus YOL006C, strain TOP1, stronger effect = lower value 0.739 | S. cerevisiae deletion strains, locus YOL012C, strain htz1 0.527

NC(=O)COc1c(F)cc(SCCNS(=O)(=O)c2ccccc2)cc1F
inactive: S. cerevisiae deletion strains, locus YAL040C, strain CLN3, stronger effect = lower value 1.03 | S. cerevisiae deletion strains, locus YCL061C, strain MRC1 (second series), stronger effect = lower value 1 | S. cerevisiae deletion strains, locus YDR363W, strain ESC2, stronger effect = lower value 0.968 | S. cerevisiae deletion strains, locus YER002W, strain NOP16, stronger effect = lower value 0.97 | S. cerevisiae deletion strains, locus YNL175C, strain NOP13, stronger effect = lower value 0.977 | S. cerevisiae deletion strains, locus YNL197C, strain WHI3, stronger effect = lower value 0.975 | S. cerevisiae deletion strains, locus YNL224C, strain SQS1, stronger effect = lower value 0.983 | S. cerevisiae deletion strains, locus YOR083W, strain WHI5 (second series), stronger effect = lower value 0.998 | [1] 0.996
